Inconclusive results are not listed. Calls of active or inactive are those of the source. Unless noted, calls come from the whole dose curve; as a rule, active = well fitted curve in the direction sought with a large enough effect in the repeat runs; inconclusive = weak or mixed curves; inactive = no such curve, though single readings can be large; an effect the other way counts as inactive or inconclusive.
Tests used:
[1] = qHTS assay to identify small molecule agonists of the hypoxia (HIF-1) signaling pathway - cell viability counter screen (AID 1224844; calls by dose curve; note: nearly all actives have a fitted effect of over 50% in size)
Summary of the method: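 In this counter screen, HRE-bla ME-180 cell viability after 17 hrs of compound exposure at 37C was read by CellTiter-Glo luminescence, multiplexed with the beta-lactamase reporter measurement.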

[2] = qHTS assay to identify small molecule agonists of H2AX (AID 1224845; active = well fitted activation curve with a large enough effect in the signal ratio in the repeat runs, not every such curve was filed as active; the % refers to the signal ratio)
Summary of the method: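 Phospho-H2AX Ser139 measured by HTRF (ex 320 nm; em 665 and 620 nm) after 24 hr antibody incubation. Compounds, 15 concentrations, 0.76% DMSO, were applied to CHO-K1 cells for 3hr at 37C before lysis.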

[3] = qHTS assay to identify small molecule agonists of the hypoxia (HIF-1) signaling pathway (AID 1224846; active = well fitted activation curve with a large enough effect in the signal ratio in the repeat runs, not every such curve was filed as active; the % refers to the signal ratio)
Summary of the method: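 ME-180 HRE-bla reporter cells; compounds in DMSO, 17 h at 37C; read-out beta-lactamase via CCF4-AM FRET.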

[4] = qHTS assay to identify small molecule agonists of H2AX - cell viability counter screen (AID 1224847; calls by dose curve; note: top concentration of the series differs between compounds; nearly all actives have a fitted effect of over 30% in size)
Summary of the method: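 Quantitative HTS viability measurement: CHO-K1 wild-type cells in serum (10% FBS) medium, short 3 hr drug exposure at 37C with 0.76% DMSO, CellTiter-Glo luminescent detection.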

[5] = qHTS assay to identify small molecule antagonists of the estrogen related receptor (ERR) signaling pathway from Tox21 library (AID 1224848); note: nearly all actives have a fitted effect of over 50% in size
Summary of the method: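 ERR cell line, 2,000 cells/well. 6 h settle, then compound (DMSO) added; 18 h at 37 C; ONE-Glo luminescence after 30 min RT.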

[6] = qHTS RealTime-Glo MT Cell Viability Assay in HepG2 cells - 24 hour (AID 1224867); note: nearly all actives have a fitted effect of over 50% in size
Summary of the method: (§1)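 qHTS, HepG2, 600 cells/well, RealTime-Glo (NanoLuc + prosubstrate) added with cells; 5 h preincubation; DMSO compound addition; 37 C; luminescence at 0/8/16/24/32/40 h.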

[7] = qHTS RealTime-Glo MT Cell Viability Assay in HEK293 cells - 16 hour (AID 1224872); note: nearly all actives have a fitted effect of over 50% in size; note: potency is the fitted concentration of half-maximal effect
Summary of the method: (§2)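 Assay medium contained NanoLuc luciferase plus cell-permeant prosubstrate, added with HEK293 cells at 600 cells/well. After 5 h at 37 C/5% CO2 compounds were added; plates stayed at 37 C for 40 h with serial luminescence reads.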

[8] = qHTS RealTime-Glo MT Cell Viability Assay in HepG2 cells - 8 hour (AID 1224873); note: nearly all actives have a fitted effect of over 55% in size
Summary of the method: (§3)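 Real-time viability: cells seeded at 600 per well together with NanoLuc and cell-permeant prosubstrate, compounds added after 5 h incubation. Luminescence tracked at 0, 8, 16, 24, 32 and 40 h of exposure.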

[9] = qHTS RealTime-Glo MT Cell Viability Assay in HEK293 cells - 40 hour (AID 1224874); details: RealTime-Glo luminescence; max response: active compounds read low; note: nearly all actives have a fitted effect of over 50% in size; note: potency is the fitted concentration of half-maximal effect
Summary of the method: (§4)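 Kinetic, non-lysing viability readout. Seed HEK293 (600/well) with reagent, incubate 5 h at 37 C/5% CO2, pin 23 nL compound in DMSO, incubate at 37 C, read luminescence at 0, 8, 16, 24, 32, 40 h.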

[10] = A CellTox Green Cytotoxicity Assay to monitor cytotoxicity in HepG2 cells - 16 hour (AID 1224876); note: nearly all actives have a fitted effect of over 45% in size
Summary of the method: (§5)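 Cytotoxicity was tracked as dead-cell DNA fluorescence in HepG2 cells treated with test compounds at 37 C; each time-point value comes from one kinetic series spanning 0, 8, 16, 24, 32 and 40 h.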

[11] = qHTS RealTime-Glo MT Cell Viability Assay in HepG2 cells - 32 hour (AID 1224877); note: nearly all actives have a fitted effect of over 55% in size
Summary of the method: as §1

[12] = A CellTox Green Cytotoxicity Assay to monitor cytotoxicity in HepG2 cells - 24 hour (AID 1224878); note: nearly all actives have a fitted effect of over 45% in size
Summary of the method: as §5

[13] = A CellTox Green Cytotoxicity Assay to monitor cytotoxicity in HepG2 cells - 40 hour (AID 1224879); note: nearly all actives have a fitted effect of over 40% in size
Summary of the method: as §5

[14] = qHTS RealTime-Glo MT Cell Viability Assay in HEK293 cells - 0 hour (AID 1224880); note: top concentration of the series differs between compounds; nearly all actives have a fitted effect of over 45% in size
Summary of the method: as §4

[15] = qHTS assay to identify small molecule agonists of the estrogen related receptor (ERR) signaling pathway from Tox21 library (AID 1224849; calls by dose curve; note: nearly all actives have a fitted effect of over 15% in size); details: ERR reporter cell line, ONE-Glo luciferase, 18 h; at 92.4 µM (top of the series) unless noted
Summary of the method: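 Luciferase activity in ERR pathway reporter cells served as the agonist readout; exposure lasted 18 h at 37 C, with ONE-Glo detection after 30 min at room temperature.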

[16] = qHTS RealTime-Glo MT Cell Viability Assay in HEK293 cells - 32 hour (AID 1224868); note: nearly all actives have a fitted effect of over 50% in size; note: potency is the fitted concentration of half-maximal effect
Summary of the method: as §2

[17] = A CellTox Green Cytotoxicity Assay to monitor cytotoxicity in HEK293 cells - 0 hour (AID 1224869); note: nearly all actives have a fitted effect of over 50% in size
Summary of the method: (§6)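 Real-time, in one plate: 600 HEK293 cells/well with dead-cell DNA dye, pinned compound after 5 h, 37 C incubation over 40 h; viable cells give no appreciable fluorescence.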

[18] = qHTS RealTime-Glo MT Cell Viability Assay in HepG2 cells - 40 hour (AID 1224870); note: nearly all actives have a fitted effect of over 50% in size
Summary of the method: as §3

[19] = A CellTox Green Cytotoxicity Assay to monitor cytotoxicity in HEK293 cells - 40 hour (AID 1224871); note: nearly all actives have a fitted effect of over 45% in size
Summary of the method: as §6

[20] = A CellTox Green Cytotoxicity Assay to monitor cytotoxicity in HEK293 cells - 24 hour (AID 1224875); note: nearly all actives have a fitted effect of over 45% in size
Summary of the method: as §6
% is set by controls: 0 for no effect and ±100 for the full control effect.

CCc1cc2c(s1)-n1c(C)nnc1CN=C2c1ccccc1Cl
inactive: Potency [1] | Potency [2] | outcome [3] | Potency [4] | Potency [5] | Potency [6] | Potency [7] | Potency [8] | max response [9] -28.6% | Potency [10] | Potency [11] | Potency [12] | Potency [13] | outcome [14]

CC(Cl)(Cl)[N+](=O)[O-]
inactive: Potency [1] | Potency [2] | outcome [3] | Potency [4] | Potency [5] | activity change, positive = activation [15] 2.67% | Potency [16] | Potency [17] | Potency [18] | Potency [19] | Potency [7] | Potency [8] | max response [9] 2.41% | Potency [20] | Potency [10] | Potency [11] | Potency [12] | Potency [13] | outcome [14]

COc1cc(C[C@@H](C)N)c(OC)cc1C
inactive: Potency [1] | Potency [2] | outcome [3] | Potency [4] | activity change, positive = activation [15] -3.22% | Potency [6] | Potency [16] | Potency [17] | Potency [18] | Potency [19] | Potency [7] | Potency [8] | max response [9] -9.2% | Potency [20] | Potency [10] | Potency [11] | Potency [12] | Potency [13] | outcome [14]

COC(=O)c1ccccc1S(=O)(=O)NC(=O)N(C)c1nc(C)nc(OC)n1
inactive: Potency [1] | Potency [2] | outcome [3] | Potency [4] | activity change, positive = activation [15] 6.39% | Potency [6] | Potency [16] | Potency [17] | Potency [18] | Potency [19] | Potency [8] | max response [9] 10.1% | Potency [20] | Potency [10] | Potency [11] | Potency [12] | Potency [13] | outcome [14]

CN(C)CCc1ccc(O)cc1
inactive: Potency [1] | Potency [2] | outcome [3] | Potency [4] | Potency [5] | activity change, positive = activation [15] 5.13% [at 42.5 µM] | Potency [6] | Potency [17] | Potency [18] | Potency [19] | Potency [7] | max response [9] 11.4% | Potency [20] | Potency [10] | Potency [11] | Potency [12] | Potency [13] | outcome [14]

CC1=NNC(=O)N(/N=C/c2cccnc2)C1
inactive: Potency [1] | Potency [2] | outcome [3] | Potency [4] | activity change, positive = activation [15] -0.152% | Potency [6] | Potency [16] | Potency [17] | Potency [18] | Potency [19] | Potency [7] | Potency [8] | max response [9] 3.94% | Potency [20] | Potency [10] | Potency [11] | Potency [12] | Potency [13] | outcome [14]

CC(=O)C(Cl)Cl
inactive: Potency [1] | Potency [2] | outcome [3] | Potency [4] | Potency [5] | activity change, positive = activation [15] 4.96% | Potency [6] | Potency [16] | Potency [17] | Potency [18] | Potency [19] | Potency [7] | Potency [8] | max response [9] 7% | Potency [20] | Potency [10] | Potency [11] | Potency [12] | outcome [14]

COc1cc(OC)nc(Sc2cccc(Cl)c2C(=O)O)n1
inactive: Potency [1] | Potency [2] | outcome [3] | Potency [4] | activity change, positive = activation [15] 0.33% | Potency [6] | Potency [16] | Potency [17] | Potency [18] | Potency [19] | max response [9] 16.2% | Potency [20] | Potency [10] | Potency [11] | Potency [12] | Potency [13] | outcome [14]

CC(=O)CCc1ccc2c(c1)OCO2
inactive: Potency [1] | Potency [2] | outcome [3] | Potency [4] | Potency [5] | activity change, positive = activation [15] -0.0233% | Potency [6] | Potency [16] | Potency [17] | Potency [18] | Potency [7] | Potency [8] | max response [9] 0.514% | Potency [20] | Potency [10] | Potency [11] | Potency [12] | Potency [13] | outcome [14]

O=CNC(N1CCN(C(NC=O)C(Cl)(Cl)Cl)CC1)C(Cl)(Cl)Cl (configuration not stated)
inactive: Potency [1] | Potency [2] | outcome [3] | Potency [4] | Potency [5] | activity change, positive = activation [15] 2.23% | Potency [6] | Potency [16] | Potency [17] | Potency [18] | Potency [19] | Potency [7] | Potency [8] | max response [9] -2.73% | Potency [20] | Potency [10] | Potency [11] | Potency [12] | Potency [13] | outcome [14]

CCC(C)n1c(=O)[nH]c(C)c(Br)c1=O (configuration not stated)
inactive: Potency [1] | Potency [2] | outcome [3] | Potency [4] | Potency [5] | activity change, positive = activation [15] -4.95% | Potency [6] | Potency [16] | Potency [17] | Potency [18] | Potency [19] | Potency [7] | Potency [8] | max response [9] 0.435% | Potency [20] | Potency [10] | Potency [11] | Potency [12] | Potency [13] | outcome [14]

CCCCOC(=O)[C@@H](C)Oc1ccc(Oc2ccc(C#N)cc2F)cc1
active: Potency [16] 21.7 µM | Potency [7] 13.7 µM | Potency [9] 38.7 µM
inactive: Potency [1] | Potency [2] | outcome [3] | Potency [4] | Potency [5] | activity change, positive = activation [15] -5.11% | Potency [17] | Potency [18] | Potency [19] | Potency [20] | Potency [10] | Potency [11] | Potency [12] | Potency [13] | outcome [14]

N#CCNCC#N
inactive: Potency [1] | Potency [2] | outcome [3] | Potency [4] | Potency [5] | activity change, positive = activation [15] 2.04% | Potency [6] | Potency [16] | Potency [17] | Potency [18] | Potency [19] | Potency [7] | Potency [8] | max response [9] 3.83% | Potency [20] | Potency [10] | Potency [11] | Potency [12] | Potency [13] | outcome [14]

CC(C(=O)c1ccccc1)N(C)C (configuration not stated)
inactive: Potency [1] | Potency [2] | outcome [3] | Potency [4] | Potency [6] | Potency [16] | Potency [17] | Potency [19] | Potency [7] | Potency [8] | max response [9] 2.47% | Potency [20] | Potency [10] | Potency [11] | Potency [12] | Potency [13] | outcome [14]

— PubChem BioAssay (Tox21)
